How the values were obtained:
[1] = target: T1, GST-Nv-NF-kB (Ser allele) (Nematostella vectensis, UniProt A7UNT2 2-411); test: protein-binding microarray (PBM); PBM: ~300 nM protein, 6 mM HEPES pH 7.8, 80 mM KCl, 0.5 mM EDTA, 0.5 mM EGTA, 6% glycerol, 35 ng/ul poly-dIdC, 1% milk, 1 h, room temperature; Ap Aiptasia and Nv Nematostella (sea anemones) / Co Capsaspora / Aq Amphimedon (sponge) / Dm Drosophila / Hu human; RHD is the Rel homology domain; high values mean tight binding; settings: dsDNA, one strand shown
T1 sequence: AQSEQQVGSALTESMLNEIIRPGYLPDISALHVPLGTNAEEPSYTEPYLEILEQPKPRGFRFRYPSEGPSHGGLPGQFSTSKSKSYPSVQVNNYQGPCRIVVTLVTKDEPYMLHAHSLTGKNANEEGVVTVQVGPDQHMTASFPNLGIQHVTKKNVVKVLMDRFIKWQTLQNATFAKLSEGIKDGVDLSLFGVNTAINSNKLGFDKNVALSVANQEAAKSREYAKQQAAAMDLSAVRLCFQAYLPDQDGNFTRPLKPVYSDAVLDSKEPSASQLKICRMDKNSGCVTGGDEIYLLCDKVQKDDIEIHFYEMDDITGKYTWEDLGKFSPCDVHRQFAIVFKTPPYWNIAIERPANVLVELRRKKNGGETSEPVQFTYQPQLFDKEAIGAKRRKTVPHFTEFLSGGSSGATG

[2] = target: GST-Hu-p50 (Homo sapiens, UniProt P19838 7-356); test: as above; settings: dsDNA, one strand shown
Sequence of GST-Hu-p50 (P19838 7-356): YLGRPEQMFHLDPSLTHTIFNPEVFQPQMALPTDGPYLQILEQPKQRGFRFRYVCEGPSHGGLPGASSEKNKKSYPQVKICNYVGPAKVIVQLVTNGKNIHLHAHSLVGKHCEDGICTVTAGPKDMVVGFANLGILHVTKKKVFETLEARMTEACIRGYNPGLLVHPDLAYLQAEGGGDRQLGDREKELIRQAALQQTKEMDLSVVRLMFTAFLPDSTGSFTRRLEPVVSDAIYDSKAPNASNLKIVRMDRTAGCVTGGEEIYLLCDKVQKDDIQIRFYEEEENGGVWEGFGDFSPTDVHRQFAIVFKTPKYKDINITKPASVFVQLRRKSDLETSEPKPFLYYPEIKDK

| Sequence | binding signal [1] | binding signal [2] |
| --- | --- | --- |
| CCGATTAACATCAGGAATTTACCTGATGTTAATCGGGTCTTGATTCGCTTGACGCTGCTG | 4.26 z-score | 3.27 z-score |
| CCGATTAACATCACGGAATTACCTGATGTTAATCGGGTCTTGATTCGCTTGACGCTGCTG | 3.86 z-score | 2.38 z-score |
| CCGATTAACATCAAATAGCCCCCTGATGTTAATCGGGTCTTGATTCGCTTGACGCTGCTG | 3.62 z-score | 4.73 z-score |
| CCGATTAACATCACATTATCCCCTGATGTTAATCGGGTCTTGATTCGCTTGACGCTGCTG | 6.4 z-score | 3.94 z-score |
| CCGATTAACATCAAGGAATACCCTGATGTTAATCGGGTCTTGATTCGCTTGACGCTGCTG | 4.74 z-score | 4.19 z-score |
| CCGATTAACATCACTAATTTCCCTGATGTTAATCGGGTCTTGATTCGCTTGACGCTGCTG | 6.51 z-score | 3.94 z-score |
| CCGATTAACATCAGGGAATTCCATGATGTTAATCGGGTCTTGATTCGCTTGACGCTGCTG | 5.22 z-score | 4.7 z-score |
| CCGATTAACATCAAAAAAACCCATGATGTTAATCGGGTCTTGATTCGCTTGACGCTGCTG | 4.6 z-score | 4.37 z-score |
| CCGATTAACATCATCTGGGAAAATGATGTTAATCGGGTCTTGATTCGCTTGACGCTGCTG | 4.03 z-score | 1.96 z-score |
| CCGATTAACATCAGGGACTTACCTGATGTTAATCGGGTCTTGATTCGCTTGACGCTGCTG | 5.49 z-score | 4.61 z-score |
| CCGATTAACATCAGAAAAAACCCTGATGTTAATCGGGTCTTGATTCGCTTGACGCTGCTG | 5.08 z-score | 4.96 z-score |
| CCGATTAACATCAAAAATTTACCTGATGTTAATCGGGTCTTGATTCGCTTGACGCTGCTG | 6.08 z-score | 3.82 z-score |
| CCGATTAACATCAAATATACCCATGATGTTAATCGGGTCTTGATTCGCTTGACGCTGCTG | 1.7 z-score | 1.83 z-score |
| CCGATTAACATCAGCTTGGGAAATGATGTTAATCGGGTCTTGATTCGCTTGACGCTGCTG | 1.58 z-score | 1.1 z-score |
| CCGATTAACATCAATAAATACCCTGATGTTAATCGGGTCTTGATTCGCTTGACGCTGCTG | 6.32 z-score | 5.25 z-score |
| CCGATTAACATCAGAACTTTCCCTGATGTTAATCGGGTCTTGATTCGCTTGACGCTGCTG | 5.58 z-score | 4.94 z-score |
| CCGATTAACATCAGGAGAACCCCTGATGTTAATCGGGTCTTGATTCGCTTGACGCTGCTG | 1.24 z-score | 3.68 z-score |
| CCGATTAACATCAAGGGGGTGACTGATGTTAATCGGGTCTTGATTCGCTTGACGCTGCTG | 3.83 z-score | 3.9 z-score |
| CCGATTAACATCAAGTACCCCCATGATGTTAATCGGGTCTTGATTCGCTTGACGCTGCTG | 3.01 z-score | 2.36 z-score |
| CCGATTAACATCAAGGGATTCCCTGATGTTAATCGGGTCTTGATTCGCTTGACGCTGCTG | 4.98 z-score | 3.73 z-score |
| CCGATTAACATCAGGGGGTGTTATGATGTTAATCGGGTCTTGATTCGCTTGACGCTGCTG | 4.85 z-score | 5.17 z-score |
| CCGATTAACATCAGGGGGTAGGATGATGTTAATCGGGTCTTGATTCGCTTGACGCTGCTG | 3.54 z-score | 2.97 z-score |
| CCGATTAACATCAGGGGTTTACCTGATGTTAATCGGGTCTTGATTCGCTTGACGCTGCTG | 4.43 z-score | 4.94 z-score |

| Sequence | binding signal [1] | binding signal [2] |
| --- | --- | --- |
| CCGATTAACATCAGGGGAAGGACTGATGTTAATCGGGTCTTGATTCGCTTGACGCTGCTG | 5.04 z-score | 3.89 z-score |
| CCGATTAACATCACACCACCCCCTGATGTTAATCGGGTCTTGATTCGCTTGACGCTGCTG | 3.35 z-score | 3.65 z-score |
| CCGATTAACATCATGGGAAAAAATGATGTTAATCGGGTCTTGATTCGCTTGACGCTGCTG | 5.03 z-score | 3.83 z-score |
| CCGATTAACATCAGGGAGCTCCCTGATGTTAATCGGGTCTTGATTCGCTTGACGCTGCTG | 1.82 z-score | 2.59 z-score |
| CCGATTAACATCAAGGGGGGATATGATGTTAATCGGGTCTTGATTCGCTTGACGCTGCTG | 4.16 z-score | 4.95 z-score |
| CCGATTAACATCAGGGTATTCCATGATGTTAATCGGGTCTTGATTCGCTTGACGCTGCTG | 4.16 z-score | 4.11 z-score |
| CCGATTAACATCAGGAAAAACCCTGATGTTAATCGGGTCTTGATTCGCTTGACGCTGCTG | 3.96 z-score | 4.56 z-score |
| CCGATTAACATCACGGGAGTTCCTGATGTTAATCGGGTCTTGATTCGCTTGACGCTGCTG | 1.6 z-score | 2.24 z-score |
| CCGATTAACATCACTAAATTCCCTGATGTTAATCGGGTCTTGATTCGCTTGACGCTGCTG | 5.8 z-score | 4.08 z-score |
| CCGATTAACATCAGGATATTCCCTGATGTTAATCGGGTCTTGATTCGCTTGACGCTGCTG | 4.19 z-score | 3.1 z-score |
| CCGATTAACATCAGGGGTGGGAATGATGTTAATCGGGTCTTGATTCGCTTGACGCTGCTG | 1.67 z-score | 1.53 z-score |
| CCGATTAACATCAAATTCCCAGCTGATGTTAATCGGGTCTTGATTCGCTTGACGCTGCTG | 3.85 z-score | 2.81 z-score |
| CCGATTAACATCAGGGGGTAATATGATGTTAATCGGGTCTTGATTCGCTTGACGCTGCTG | 5.13 z-score | 4.43 z-score |
| CCGATTAACATCAGGGGGATGGATGATGTTAATCGGGTCTTGATTCGCTTGACGCTGCTG | 4.26 z-score | 3.69 z-score |
| CCGATTAACATCACGGGAAACTCTGATGTTAATCGGGTCTTGATTCGCTTGACGCTGCTG | 3.54 z-score | 2.31 z-score |
| CCGATTAACATCAGGGAAACCCATGATGTTAATCGGGTCTTGATTCGCTTGACGCTGCTG | 3.84 z-score | 3.11 z-score |
| CCGATTAACATCAGGGGGGTACATGATGTTAATCGGGTCTTGATTCGCTTGACGCTGCTG | 3.54 z-score | 2.93 z-score |
| CCGATTAACATCAGGAATGTACCTGATGTTAATCGGGTCTTGATTCGCTTGACGCTGCTG | 3.2 z-score | 2.14 z-score |
| CCGATTAACATCACCAAAACCCCTGATGTTAATCGGGTCTTGATTCGCTTGACGCTGCTG | 4.14 z-score | 4.83 z-score |
| CCGATTAACATCACGTGTTTCCCTGATGTTAATCGGGTCTTGATTCGCTTGACGCTGCTG | 3.33 z-score | 1.11 z-score |
| CCGATTAACATCAGGGAATACCATGATGTTAATCGGGTCTTGATTCGCTTGACGCTGCTG | 2.61 z-score | 1.46 z-score |
| CCGATTAACATCAGGGATCTACCTGATGTTAATCGGGTCTTGATTCGCTTGACGCTGCTG | 1.74 z-score | 2.74 z-score |

From paper PMC5700166
